About 2,000 (36%) of roughly 5,500 compounds were called active. Another 18% or so got no clear call; they are omitted. Cut-off read from the data, not from the text of the source: active = normalized growth mostly below about 0.91 (no sharp cut-off); inconclusive = no clear call, values can overlap the other calls; inactive = mostly above about 0.92. The list shows a part of the results.
Assay: chemical genetic growth profiling, strain panel (AID 1159580);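 note: tested at 20 µM; growth read once vehicle control cultures reached saturation at 30 °C; 1 = growth at the plate median or of vehicle wells; lower values mean less growth of the strain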
Conditions: growth OD

Measured: normalized growth

COc1ccc2c(c1OC)C(=O)OC2[C@H]1c2c(cc3c(c2OC)OCO3)CCN1C (stereo partly drawn)
inactive: S. cerevisiae deletion strains, locus YJR043C, strain POL32, stronger effect = lower value 0.986 | S. cerevisiae deletion strains, locus YJR066W, strain TOR1, stronger effect = lower value 0.973 | S. cerevisiae deletion strains, locus YKL009W, strain mrt4, stronger effect = lower value 0.972 | S. cerevisiae deletion strains, locus YKL068W, stronger effect = lower value 0.99 | S. cerevisiae deletion strains, locus YKL085W, strain MDH1 (second series), stronger effect = lower value 0.991 | S. cerevisiae deletion strains, locus YKL085W, strain MDH1, stronger effect = lower value 0.991 | S. cerevisiae deletion strains, locus YKL160W, strain elf1, stronger effect = lower value 1.01 | S. cerevisiae deletion strains, locus YKL190W, strain CNB1, stronger effect = lower value 0.995 | S. cerevisiae deletion strains, locus YKR001C, strain vps1, stronger effect = lower value 0.985 | S. cerevisiae deletion strains, locus YKR026C, strain gcn3, stronger effect = lower value 1 | S. cerevisiae deletion strains, locus YKR091W, strain srl3, stronger effect = lower value 1.01 | S. cerevisiae deletion strains, locus YLL001W, strain dnm1, stronger effect = lower value 0.973 | S. cerevisiae deletion strains, locus YLL026W, stronger effect = lower value 1.01 | S. cerevisiae deletion strains, locus YLL041C, strain sdh2, stronger effect = lower value 0.995 | S. cerevisiae deletion strains, locus YLR027C, strain aat2, stronger effect = lower value 1.02 | S. cerevisiae deletion strains, locus YLR039C, strain RIC1, stronger effect = lower value 0.997 | S. cerevisiae deletion strains, locus YLR058C, strain SHM2, stronger effect = lower value 1.01 | S. cerevisiae deletion strains, locus YLR102C, strain apc9, stronger effect = lower value 0.994 | S. cerevisiae deletion strains, locus YLR113W, strain HOG1, stronger effect = lower value 0.966 | S. cerevisiae deletion strains, locus YLR221C, strain rsa3, stronger effect = lower value 1 | S. cerevisiae deletion strains, locus YLR258W, strain gsy2, stronger effect = lower value 1.02 | S. cerevisiae deletion strains, locus YLR262C, strain YPT6 (second series), stronger effect = lower value 1.03 | S. cerevisiae deletion strains, locus YLR262C, strain YPT6, stronger effect = lower value 1 | S. cerevisiae deletion strains, locus YLR268W, strain sec22, stronger effect = lower value 0.948 | S. cerevisiae deletion strains, locus YLR320W, strain mms22, stronger effect = lower value 0.975 | S. cerevisiae deletion strains, locus YLR330W, strain CHS5, stronger effect = lower value 0.991 | S. cerevisiae deletion strains, locus YLR342W, strain FKS1 (second series), stronger effect = lower value 1.01 | S. cerevisiae deletion strains, locus YLR342W, strain FKS1, stronger effect = lower value 1.01 | S. cerevisiae deletion strains, locus YLR357W, strain rsc2, stronger effect = lower value 0.997 | S. cerevisiae deletion strains, locus YLR370C, strain arc18, stronger effect = lower value 1.02 | S. cerevisiae deletion strains, locus YLR371W, strain rom2, stronger effect = lower value 0.98 | S. cerevisiae deletion strains, locus YLR384C, strain iki3, stronger effect = lower value 1 | S. cerevisiae deletion strains, locus YLR418C, strain cdc73, stronger effect = lower value 0.984 | S. cerevisiae deletion strains, locus YML016C, strain PPZ1, stronger effect = lower value 1 | S. cerevisiae deletion strains, locus YML032C, strain rad52, stronger effect = lower value 0.99 | S. cerevisiae deletion strains, locus YML120C, strain ndi1, stronger effect = lower value 1.02 | S. cerevisiae deletion strains, locus YML124C, strain tub3, stronger effect = lower value 0.989 | S. cerevisiae deletion strains, locus YMR058W, strain fet3, stronger effect = lower value 1.01 | S. cerevisiae deletion strains, locus YMR078C, strain ctf18, stronger effect = lower value 0.993 | S. cerevisiae deletion strains, locus YMR125W, strain sto1, stronger effect = lower value 1.01 | S. cerevisiae deletion strains, locus YMR129W, stronger effect = lower value 1.01 | S. cerevisiae deletion strains, locus YMR205C, strain PFK2, stronger effect = lower value 0.981 | S. cerevisiae deletion strains, locus YMR223W, strain ubp8, stronger effect = lower value 1.01 | S. cerevisiae deletion strains, locus YMR231W, strain pep5, stronger effect = lower value 1.01 | S. cerevisiae deletion strains, locus YMR307W, strain GAS1, stronger effect = lower value 1 | S. cerevisiae deletion strains, locus YNL067W, strain RPL9B, stronger effect = lower value 0.993 | S. cerevisiae deletion strains, locus YNL071W, strain lat1, stronger effect = lower value 1.02 | S. cerevisiae deletion strains, locus YNL153C, strain GIM3, stronger effect = lower value 1.01 | S. cerevisiae deletion strains, locus YNL183C, strain NPR1, stronger effect = lower value 0.951 | S. cerevisiae deletion strains, locus YNL209W, strain ssb2, stronger effect = lower value 1 | S. cerevisiae deletion strains, locus YNL233W, strain BNI4, stronger effect = lower value 0.999 | S. cerevisiae deletion strains, locus YNL248C, strain rpa49, stronger effect = lower value 0.984 | S. cerevisiae deletion strains, locus YNL250W, strain rad50, stronger effect = lower value 0.985 | S. cerevisiae deletion strains, locus YNL271C, strain bni1, stronger effect = lower value 0.984 | S. cerevisiae deletion strains, locus YNL298W, strain CLA4, stronger effect = lower value 0.992 | S. cerevisiae deletion strains, locus YNL307C, strain MCK1, stronger effect = lower value 0.987 | S. cerevisiae deletion strains, locus YNL322C, strain KRE1 (second series), stronger effect = lower value 1.02 | S. cerevisiae deletion strains, locus YNR049C, strain mso1, stronger effect = lower value 1.01 | S. cerevisiae deletion strains, locus YNR052C, strain pop2, stronger effect = lower value 0.978 | S. cerevisiae deletion strains, locus YOL006C, strain TOP1, stronger effect = lower value 1.07 | S. cerevisiae deletion strains, locus YOL012C, strain htz1 0.809 | S. cerevisiae deletion strains, locus YOL147C, strain pex11, stronger effect = lower value 0.987 | S. cerevisiae deletion strains, locus YOR001W, strain rrp6, stronger effect = lower value 1.02 | S. cerevisiae deletion strains, locus YOR061W, strain CKA2, stronger effect = lower value 1.01 | S. cerevisiae deletion strains, locus YOR069W, strain VPS5, stronger effect = lower value 1 | S. cerevisiae deletion strains, locus YOR070C, strain gyp1, stronger effect = lower value 0.996 | S. cerevisiae deletion strains, locus YOR080W, strain dia2, stronger effect = lower value 1.04 | S. cerevisiae deletion strains, locus YOR083W, strain WHI5, stronger effect = lower value 0.953 | S. cerevisiae deletion strains, locus YOR106W, strain vam3, stronger effect = lower value 1.02 | S. cerevisiae deletion strains, locus YOR136W, strain idh2, stronger effect = lower value 0.995 | S. cerevisiae deletion strains, locus YOR144C, strain elg1, stronger effect = lower value 1 | S. cerevisiae deletion strains, locus YOR184W, strain ser1, stronger effect = lower value 0.976 | S. cerevisiae deletion strains, locus YOR231W, strain MKK1, stronger effect = lower value 0.985 | S. cerevisiae deletion strains, locus YOR265W, strain rbl2, stronger effect = lower value 1.02 | S. cerevisiae deletion strains, locus YOR270C, strain vph1, stronger effect = lower value 1.04 | S. cerevisiae deletion strains, locus YOR290C, strain snf2, stronger effect = lower value 1.02 | S. cerevisiae deletion strains, locus YOR316C, strain cot1, stronger effect = lower value 0.989 | S. cerevisiae deletion strains, locus YPL051W, strain arl3, stronger effect = lower value 1.02 | S. cerevisiae deletion strains, locus YPL078C, strain atp4, stronger effect = lower value 1 | S. cerevisiae deletion strains, locus YPL106C, strain sse1, stronger effect = lower value 1.07 | S. cerevisiae deletion strains, locus YPL240C, strain hsp82, stronger effect = lower value 1.01 | S. cerevisiae deletion strains, locus YPL256C, strain CLN2, stronger effect = lower value 0.984 | S. cerevisiae deletion strains, locus YPR119W, strain clb2, stronger effect = lower value 0.995 | S. cerevisiae deletion strains, locus YPR141C, strain kar3, stronger effect = lower value 0.993 | S. cerevisiae deletion strains, locus YPR163C, strain tif3, stronger effect = lower value 0.984 | S. cerevisiae deletion strains, locus YPR167C, strain met16, stronger effect = lower value 0.986 | S. cerevisiae deletion strains, strain wtn01, stronger effect = lower value 0.967 | S. cerevisiae strains, strain wild type, stronger effect = lower value 1.01

Source: PubChem BioAssay AID1159580 (chemical genetic matrix, 2015)
